Assay outcomes (PubChem)
KCNQ2 inh = KCNQ2 (rat) channel inhibition; O88943; B-score at 10 µM; 1.1% of 310,000 active; CHO-K1 KCNQ2, FluxOR thallium flux, 20 min; hits give low values;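 active means fluorescence ratio B-score at most minus 3 library SDs, with starting brightness B-score within 2 library SDs, cut at about -5.5 in these data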
KCNQ2 pot = KCNQ2 (rat) channel potentiation; O88943; CHO-K1 KCNQ2, FluxOR thallium flux fluorescence; hits give high values; B-score at 10 µM; 0.54% of 310,000 active; AID 2239;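 active means fluorescence ratio B-score at least 3 SD of library B-scores, with initial fluorescence B-score within 3 of them, cut at about 5.3 in these data; same plate scores as AID 2156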;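 further: B-score of peak minus minimum over baseline fluorescence ratio after K+ and Tl+ stimulus; positive B-score means potentiation of KCNQ2 with more thallium influx and brighter signal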
KCNQ2 inh conf = rat KCNQ2 channel inhibition, confirmatory screen | KCNQ2-expressing cells, thallium flux; hits give low values | activity change, negative = inhibition, % at 10 µM | shares compounds with KCNQ2 inh | 57% of 1,000 active;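 further: 0% = vehicle wells and values are ratio percent relative to vehicle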
KCNQ1 spec = human KCNQ1 activity in KCNQ2 inhibitor specificity screen; 15% of 1,000 active; AID 493026; KCNQ1-expressing cells, FluxOR thallium flux fluorescence; hits give low values; activity change, negative = inhibition, % at 10 µM; shares compounds with KCNQ2 inh;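 active means activity change at least 3 SD of negative controls below their mean in both duplicate wells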;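 further: CHO cells stably transfected with KCNQ1 and depolarized by potassium stimulus; peak minus minimum fluorescence over baseline after thallium addition; 0% = vehicle negative control and -100% = blank without thallium stimulus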
Target sequence (P51787 whole entry, looked up): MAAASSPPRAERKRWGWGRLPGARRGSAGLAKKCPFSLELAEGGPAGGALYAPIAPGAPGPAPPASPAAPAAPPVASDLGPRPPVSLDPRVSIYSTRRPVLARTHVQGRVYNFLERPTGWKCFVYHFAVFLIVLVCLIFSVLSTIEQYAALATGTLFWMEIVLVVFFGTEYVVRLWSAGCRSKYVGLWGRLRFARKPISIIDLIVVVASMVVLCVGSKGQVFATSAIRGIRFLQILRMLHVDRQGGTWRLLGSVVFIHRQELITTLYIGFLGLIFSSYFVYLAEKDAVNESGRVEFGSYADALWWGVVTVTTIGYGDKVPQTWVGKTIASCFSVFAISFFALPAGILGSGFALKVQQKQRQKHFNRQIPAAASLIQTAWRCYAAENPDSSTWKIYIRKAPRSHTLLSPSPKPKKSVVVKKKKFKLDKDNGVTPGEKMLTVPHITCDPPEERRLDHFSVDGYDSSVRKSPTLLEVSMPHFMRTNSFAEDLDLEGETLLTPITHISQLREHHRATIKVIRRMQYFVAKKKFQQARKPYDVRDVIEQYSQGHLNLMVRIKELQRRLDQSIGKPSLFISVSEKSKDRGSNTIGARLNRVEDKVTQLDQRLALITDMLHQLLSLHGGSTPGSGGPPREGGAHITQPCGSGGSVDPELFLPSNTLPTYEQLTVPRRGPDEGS
CHO Tl ctr = activity in parental CHO cells lacking KCNQ2 | activity change, % at 10 µM | AID 493029 | 14% of 1,000 active | shares compounds with KCNQ2 inh | thallium flux counter-screen; hits give low values;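 further: 0% = vehicle negative controls with stimulus buffer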
KCNQ2 inh confirm = confirmation of rat KCNQ2 potassium channel inhibitors | shares compounds with KCNQ2 inh | KCNQ2-expressing cells, automated patch clamp current | calls only at 10 µM | 49% of 550 active
* hit, by the source's call; i = inactive; . = not tested or not shown; + = active, no number. Only some compounds are listed: those with a hit (about 1.6% of all), similar ones and a draw of the others. Unless noted, how the calls were made is not given here.

SMILES	KCNQ2 inh	KCNQ2 pot	KCNQ2 inh conf	KCNQ1 spec	CHO Tl ctr	others
O=C(NCCCN1CCOCC1)c1ccc2c(=O)n(-c3ccc(F)c(Cl)c3)c(=S)[nH]c2c1	i	.	.	.	.
CCOC(=O)C1C(=O)C=C(c2ccc([N+](=O)[O-])cc2)CC1c1ccccc1 (configuration not stated)	i	.	.	.	.
Cc1cc(C)c(OCC(=O)Nc2ccccc2N2CCOCC2)c(C)c1	-9.4*	-9.4	i	i	i
c1cc2c(cc1C1CCCCC1)c1c3n2CCCNC3CCC1 (configuration not stated)	-12*	-12	-34%*	i	i	KCNQ2 inh confirm=i
COc1ccc(CNc2ccccc2)cc1Br	i	.	.	.	.
C=CCN(C(=O)CNC(=O)c1cccs1)C(C(=O)NC1CCCCC1)c1cccnc1 (configuration not stated)	i	0.29	.	.	.
Cc1ccn(CCC(=O)Nc2ccc3c(c2)OCO3)n1	i	.	.	.	.
CCOC(=O)C1=NN(C(=O)c2ccco2)C2(CC2)C1	i	0.13	.	.	.
C/C(=N\Nc1nc(N2CCCCC2)nc(N2CCOCC2)n1)c1cccs1	-7.6*	-7.6	.	.	.
CN1CCN(C(=O)CSc2nc(-c3ccco3)cc(C(F)(F)F)n2)CC1	i	0.86	.	.	.
O=C(Nc1cccc2cccnc12)C1CCCC1	i	.	.	.	.
CCOc1ccc(CN2CCCC(CO)(Cc3ccccc3F)C2)cc1 (configuration not stated)	i	0.61	.	.	.
Cc1cc(C(F)(F)F)n2nc(-c3cnn(C)c3C(F)(F)F)c(Br)c2n1	i	0.59	.	.	.
CCOc1ccc2[nH]c(SCC(=O)OC)c([N+](=O)[O-])c2c1	i	.	.	.	.
CC(=O)Nc1cccc(NC(=O)c2cc(-c3cccnc3)nc3ccc(Br)cc23)c1	i	.	.	.	.
CCCn1c(=O)c(C(=O)NCCc2ccc(OC)cc2)c(O)c2ccccc21	-8.2*	-8.2	i	i	i
COc1ccc(NC(=O)CC23CC4CC(C2)CC(n2nnc(C)n2)(C4)C3)cc1	i	.	.	.	.
CCCNCc1cc(Br)ccc1OCC(=O)NCCc1ccccc1	i	0.72	.	.	.
COc1ccc(C2=NN(S(C)(=O)=O)C(c3cccs3)C2)cc1OC (configuration not stated)	i	.	.	.	.
Cc1ccc(/C(N)=N/OC(=O)N2c3ccccc3Sc3ccccc32)cc1	-8.5*	-8.5	-26%*	i	i	KCNQ2 inh confirm=+
Cc1cc(C)c(-c2noc(C(=O)OC(C)(C)C)c2C(=O)OC(C)(C)C)c(C)c1	-10*	-10	i	i	i
O=C(Nc1cccnc1)C1CC(=O)N(c2ccc(F)cc2)C1 (configuration not stated)	i	.	.	.	.
CC1CCN(c2ccccc2NC(=O)c2ccc(F)cc2)CC1	-9.3*	-9.3	-17%*	i	i	KCNQ2 inh confirm=i
O=C(O)CC(Cc1ccccc1)c1ccc2c(c1)OCO2 (configuration not stated)	i	.	.	.	.
C/C(=C\C(=O)c1ccccc1)Nc1ccc2c(c1)OCO2	i	.	.	.	.
SMILES	KCNQ2 inh	KCNQ2 pot	KCNQ2 inh conf	KCNQ1 spec	CHO Tl ctr	others
O=C(CCc1nnc2n(CCc3ccccc3)c(=O)c3ccccc3n12)NCCCN1CCCCC1	i	1.2	.	.	.
O=C(Nc1ccccc1N1CCOCC1)c1cc(-c2ccco2)nc2ccccc12	-7*	-7	-54%*	-54%*	-50%*	KCNQ2 inh confirm=+
Cc1ccc(OCc2cc(C(=O)N3CCN(CC(=O)NC(C)C)CC3)no2)cn1	i	.	.	.	.
COc1cccc(NC(=O)CN(C)C(=O)/C=C/c2cn(-c3ccccc3)nc2-c2ccc(C)cc2)c1	-9.1*	-9.1	-22%*	i	i	KCNQ2 inh confirm=i
COC(=O)NN1C(=O)C(c2ccccc2)=C(c2ccc(Cl)cc2)C1=O	-8.8*	-8.8	i	i	i
CCCCNC(=O)NS(=O)(=O)c1ccc(NS(=O)(=O)c2ccccc2)cc1	i	.	.	.	.
COc1cc(NS(=O)(=O)c2ccc3c(c2)oc(=O)n3C)cc(OC)c1OC	i	.	.	.	.
Cc1c(C)n2c(SCC(=O)N3CCOCC3)nnc2[nH]c1=O	i	.	.	.	.
O=C(OCc1ccc(Cl)c(Cl)c1)c1ccccn1	i	0.22	.	.	.
CCN(CC)S(=O)(=O)c1ccc(N2CCOCC2)c(NC(=O)COc2ccccc2)c1	-6.8*	-6.8	-31%*	i	i	KCNQ2 inh confirm=+
COc1ccc(NC(=O)c2csc(Cc3ccc(Cl)cc3)n2)cc1	i	.	.	.	.
CN(C)CCNc1nc(-c2ccco2)c2c(c1C#N)CC(C)(C)OC2	i	.	.	.	.
CN(C)CCCC1Sc2ccccc2Sc2ccccc21 (configuration not stated)	i	0.67	.	.	.
O=C(CCNC(=O)c1ccc(Br)cc1)Nc1ncccc1O	i	0.22	.	.	.
COc1cc2c(C(=O)N3CCN(c4ccccc4C)CC3)c(C)oc2cc1Br	-11*	-11	-22%*	i	i	KCNQ2 inh confirm=i
CCn1c(N2CCN(C(=O)C34CC5CC(CC(C5)C3)C4)CC2)nc2ccccc21	-8.6*	-8.6	-40%*	-37%*	-36%*	KCNQ2 inh confirm=+
O=C(Nc1ccc(C(=O)N2CCCCC2)cc1)Nc1cccc(Cl)c1	i	0.41	.	.	.
COc1cc(OC)cc(C(=O)Nn2cc(C(=O)Nc3c(F)cccc3F)c3ccccc3c2=O)c1	-6.9*	-6.9	i	i	i
CC1CCN(C(=O)c2[nH]cnc2C(=O)N[C@@H](C)C(=O)OCc2ccccc2)CC1	i	.	.	.	.
Nc1cc(N)nc(SCC(=O)NCCC2=CCCCC2)n1	i	0.09	.	.	.
CCOC(=O)CN1C(=O)NC(C)(c2ccc(OC(F)F)cc2)C1=O (configuration not stated)	i	.	.	.	.
COc1ccc(/C=N/NC(=O)c2cccc(O)c2)cc1Cn1nc(C)c([N+](=O)[O-])c1C	i	.	.	.	.
COc1ccc(S(=O)(=O)NC(CC(=O)NCCc2ccc(OC)c(OC)c2)C(C)C)cc1 (configuration not stated)	i	.	.	.	.
CC(C)CN(C(=O)COC(=O)c1ccc(Br)o1)c1c(N)n(Cc2ccccc2)c(=O)[nH]c1=O	i	1.6	.	.	.
Cc1nc(SCC(=O)N2CCOCC2)c2c(=O)n(C)c(=O)n(C)c2n1	i	1.1	.	.	.
SMILES	KCNQ2 inh	KCNQ2 pot	KCNQ2 inh conf	KCNQ1 spec	CHO Tl ctr	others
FC(F)(F)c1ccc(C2[C@H]3CN(Cc4ccc(-c5ccccc5)cc4)[C@H](c4ccccc4)C34CC2(c2cccnc2)C4)cc1 (some centres not stated)	i	1	.	.	.
Cc1ccc2nc(-c3ccccc3)cc(C(=O)N3CC(C)OC(C)C3)c2c1 (configuration not stated)	-9.3*	-9.3	-30%*	i	i	KCNQ2 inh confirm=+
O=C(CCN1CCOCC1)c1ccc2c(c1)OCCO2	-7.4*	-7.4	i	i	i
COC(=O)Cc1c[nH]c2cccc(OCC(O)CN(Cc3ccc([N+](=O)[O-])cc3)C(C)(C)C)c12 (configuration not stated)	-8.5*	-8.5	-20%*	i	i	KCNQ2 inh confirm=+
CC(C)OCCCNC(=O)c1cc(-c2cccnc2)nc2ccccc12	i	0.16	.	.	.
CCOc1ccc(OCC)c(NC(=O)C2CCN(c3cnccn3)CC2)c1	i	1.5	.	.	.
COc1cccc(N2CCN(S(=O)(=O)c3ccc(-c4cnc(C5CC5)o4)cc3)CC2)c1	i	0.13	.	.	.
